# Measurements published in PubChem BioAssay (NCI).
# Compounds without any hit were thinned out: in the full panel of roughly 83,000, 20% have a hit.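 Results are percent growth after 48 hours of single-concentration exposure. 100 means growth as in untreated cells, lower positive values show inhibition; negative values down to -100 show cell death.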 Values without a mark were called inactive. Calls of active or inactive are those of the source. Rule for the calls: active = growth percent below 10; inactive = the rest.
# Test system: HL-60(TB) leukemia
# Assay: NCI-60 one-dose screen, 48 h (100 = growth as untreated, 0 = no growth, -100 = all killed)
# Conditions: 10 µM unless noted
row,SMILES,growth
1,COc1ccccc1N=Nc1c(O)ccc2cc(S(=O)(=O)O)ccc12,106%
2,COc1ccc(C(=O)c2cc3c(N)c(C(=O)Nc4ccc(Cl)cc4)sc3nc2C)cc1,62.9%
3,O=C1/C=C/[C@@H](O)[C@@H]2C[C@@H](O)C[C@H]2/C=C/CCC[C@H](CCc2ccccc2)O1,3.95% (active)
4,COc1ccc(-c2cc(-c3ccc(Cl)cc3)nc(SCCCC(=O)NO)n2)cc1,-22.9% (active)
5,N#Cc1c(-c2ccc(Cl)cc2)nc(NN=Cc2ccc[nH]2)nc1N1CCOCC1,2.28% (active)
6,CCN(CC)CCCC(C)N/C(c1cccc(OC)c1)=c1\c(=O)[nH]n(-c2c3ccccc3nc3ccccc23)c(=O)\c1=C(/NC(C)CCCN(CC)CC)c1cccc(OC)c1 (stereo not drawn),-43.5% (active)
7,O=[N+]([O-])c1ccc(C(Br)c2ccc([N+](=O)[O-])cc2)cc1,57.6%
8,CCOC(=O)c1sc(NC(=O)c2cc(OC)c(OC)c(OC)c2)nc1C,102%
9,c1ccc2c(NCCCN3CCN(CCCNc4c5ccccc5nc5ccccc45)CC3)c3ccccc3nc2c1,-23.8% [100 µM] (active)
10,C/C(=N\OC(=O)Nc1ccccc1)c1ccccc1,119%
11,Cc1c(-c2ccc(C3CCCCC3)cc2)nc2ccc(F)cc2c1C(=O)O,24.8%
12,N/C(=N\c1nc2ccccc2s1)NC(=O)Nc1cccc2ccccc12,-26.8% (active)
13,O=C(NCCNc1nccc(-c2c(-c3cccc(O)c3)nc3sccn23)n1)c1ccccc1,93.3%
